Source: PubChem BioAssay (National Center for Advancing Translational Sciences (NCATS))
Most compounds without a hit are left out; they make up all but 1.1% or so of the library.
TbPYK inhibitor = blocks Trypanosoma brucei pyruvate kinase; Q57TT1; TbPYK enzyme, Kinase-Glo Plus ATP luminescence, 45 min; Potency, µM (titrated, usually from 76.8 µM), without a hit: at the highest dose activity, negative = inhibition, hits mostly inhibitors; hit rate 0.12% among 410,000; further: on the % scale 0 is the no-effect control and ±100 the full control effect; nearly all actives have a fitted effect of over 50% in size
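TbPYK + substrate in 50 mM TEA pH 7.2, 100 mM KCl, 10 mM MgCl2, 0.05% BSA, 0.01% Tween-20; cpd pinned; ADP 130 uM final; 45 min RT; Kinase-Glo Plus 10 min; luminescence endpoint.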
SARS PLpro yeast = inhibitors of SARS-CoV papain-like protease in yeast; S. cerevisiae expressing SARS-CoV PLpro, growth rescue; Potency, µM (titrated, usually from 32.9 µM), without a hit: at the highest dose activity, positive = growth rescue, hits mostly activators; hit rate 0.19% among 330,000; calls by dose curve; further: 0% is about no effect; nearly all actives have a fitted effect of over 55% in size
Giardia FBPA inh-1 = blocks Giardia fructose-bisphosphate aldolase activity. A8B2U2. purified Giardia FBPA. Potency, µM (titrated, usually from 59.6 µM), for inactives: top-dose activity, negative = inhibition, hits mostly inhibitors. hit rate 0.71% among 290,000; further: on the % scale 0 is the no-effect control and ±100 the full control effect; nearly all actives have a fitted effect of over 55% in size
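Giardia FBPA (40 nM reagent) was preincubated 10 min at RT with compound (up to 57.5 uM final), then substrate plus GAPDH/TPI/NAD/arsenate coupling system with diaphorase/resazurin was added; resorufin fluorescence (525/598 nm) was read after 20 min.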
RE007 growth inh = less growth of the S. pombe RE007 Vpr strain. S. pombe RE007 Vpr strain, BacTiter-Glo ATP luminescence, 24 h. hit rate 0.21% among 360,000. Potency, µM (doses to about 92.2 µM), for the others: at the top dose activity change, negative = less growth, hits mostly inhibitors; active means well fitted falling curve with a large enough effect; inconclusive means small, poorly fitted or top-dose-only effect; inactive means no such curve, though single readings can be large or run the other way; further: on the % scale 0 is the no-effect control and ±100 the full control effect; nearly all actives have a fitted effect of over 50% in size
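Fission yeast strain RE007, carrying one chromosomally integrated HIV-1 vpr copy, was seeded at OD 0.01 in PMG+AL medium with 23 nL pinned compound. After 24 h at 30 °C and 99% humidity, viability was read by BacTiter-Glo luminescence.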
LmPK inhibitor = blocks Leishmania mexicana pyruvate kinase activity. Q27686. purified LmPK, Kinase-Glo ATP luminescence, 1 h. Potency, µM (highest dose often 57.5 µM), inactives show top-dose activity change, negative = inhibition, most hits filed as inhibitors. hit rate 0.37% among 290,000. AID 1721; further: on the % scale 0 is the no-effect control and ±100 the full control effect
Target sequence (Q27686 whole entry, looked up): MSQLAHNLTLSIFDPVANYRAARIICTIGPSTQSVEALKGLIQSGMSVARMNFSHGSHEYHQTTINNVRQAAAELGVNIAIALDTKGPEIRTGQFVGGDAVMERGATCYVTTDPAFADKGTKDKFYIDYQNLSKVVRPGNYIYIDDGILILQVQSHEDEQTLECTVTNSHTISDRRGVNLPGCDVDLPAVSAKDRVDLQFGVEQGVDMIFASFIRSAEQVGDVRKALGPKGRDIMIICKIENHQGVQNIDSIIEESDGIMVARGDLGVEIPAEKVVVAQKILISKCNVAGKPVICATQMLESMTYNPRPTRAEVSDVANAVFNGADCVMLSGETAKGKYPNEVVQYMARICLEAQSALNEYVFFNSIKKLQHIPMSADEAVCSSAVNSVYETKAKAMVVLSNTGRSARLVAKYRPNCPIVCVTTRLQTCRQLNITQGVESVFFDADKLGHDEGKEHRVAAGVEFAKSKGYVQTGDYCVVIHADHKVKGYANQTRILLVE
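qHTS format; LmPK 0.1 nM; substrates PEP 0.5 mM and ADP 0.1 mM. One-hour room-temperature incubation, then coupled luciferase luminescence; 0.5 nM enzyme wells mark activation.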
Giardia growth = Giardia lamblia growth inhibition; hit rate 5% among 1,500; shares compounds with Giardia FBPA inh-1; Giardia lamblia trophozoite growth inhibition; Potency, µM (top dose mostly 57.5 µM), for inactives: at the top dose activity change, negative = inhibition, usual class: inhibitors;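 further: trophozoites exposed to compound for 48 h at 37 °C; on the % scale 0 is the no-effect control and ±100 the full control effect; nearly all actives have a fitted effect of over 70% in size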
Mammalian tox = mammalian cytotoxicity of Giardia aldolase inhibitor hits; shares compounds with Giardia FBPA inh-1; mammalian cell viability counter-screen, qHTS; Potency, µM (highest dose often 57.5 µM), inactives show top-dose viability change, negative = toxicity, most hits filed as inhibitors; hit rate 4% among 1,500; AID 2786;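 further: Chinese hamster ovary cells used as mammalian cytotoxicity surrogate; viability measured as cellular ATP by luminescence; compound exposure lasted 48 h before reading; on the % scale 0 is the no-effect control and ±100 the full control effect; nearly all actives have a fitted effect of over 60% in size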
Giardia FBPA inh-2 = confirmation of Giardia fructose-bisphosphate aldolase inhibitors; shares compounds with Giardia FBPA inh-1; purified Giardia aldolase enzyme activity, qHTS; Potency, µM (series often up to 57.5 µM), for inactives: at the top dose activity change, negative = inhibition, actives largely listed as inhibitors; hit rate 5% among 1,500; AID 2787; further: on the % scale 0 is the no-effect control and ±100 the full control effect; nearly all actives have a fitted effect of over 45% in size
Rabbit FBPA inh = selectivity test for Giardia aldolase inhibitors: rabbit aldolase; AID 2794; Potency, µM (top dose mostly 57.5 µM), without a hit: at the top dose activity, negative = inhibition, actives largely listed as inhibitors; shares compounds with Giardia FBPA inh-1; hit rate 4% among 1,500; Rabbit muscle FBPA enzyme inhibition, selectivity counter-screen; further: on the % scale 0 is the no-effect control and ±100 the full control effect; nearly all actives have a fitted effect of over 60% in size
Target sequence (P00883 whole entry, looked up): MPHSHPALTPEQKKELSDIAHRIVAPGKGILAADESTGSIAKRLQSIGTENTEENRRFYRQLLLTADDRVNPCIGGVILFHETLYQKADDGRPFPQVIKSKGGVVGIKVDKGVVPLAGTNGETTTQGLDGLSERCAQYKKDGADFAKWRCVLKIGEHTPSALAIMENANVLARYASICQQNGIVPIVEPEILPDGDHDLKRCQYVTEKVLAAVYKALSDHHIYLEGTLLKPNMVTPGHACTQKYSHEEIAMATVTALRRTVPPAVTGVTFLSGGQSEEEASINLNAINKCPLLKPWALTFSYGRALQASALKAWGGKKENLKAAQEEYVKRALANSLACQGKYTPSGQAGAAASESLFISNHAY
GAPDH counter = counter-screen for Giardia aldolase inhibitors: GAPDH coupling enzyme; AID 2795; hit rate 6% among 1,500; shares compounds with Giardia FBPA inh-1; GAPDH coupling enzyme counterscreen, biochemical, qHTS; Potency, µM (doses to about 57.5 µM), for the others: at the top dose activity change, negative = inhibition, most hits filed as inhibitors; further: on the % scale 0 is the no-effect control and ±100 the full control effect; nearly all actives have a fitted effect of over 55% in size
* hit, by the source's call; ? = inconclusive; nt = not tested or not shown; [ ] = dose if it differs, or a comment. Unless noted, the call rests on the fitted dose curve; in most records, active means well fitted curve in the direction sought with a large enough effect; inconclusive means small, poorly fitted or top-dose-only effect, or another doubt; inactive means no such curve, though single readings can be large; an effect the other way counts as inactive or inconclusive. Potency means the concentration at half of the fitted maximal effect.

SMILES	TbPYK inhibitor	SARS PLpro yeast	Giardia FBPA inh-1	RE007 growth inh	LmPK inhibitor	Giardia growth	Mammalian tox	Giardia FBPA inh-2	Rabbit FBPA inh	GAPDH counter
CN(Cc1ccco1)S(=O)(=O)c1nnc(NC(=O)c2ccc(F)cc2)s1	-11%	2%	20µM*	-4%	-9%	7%[10.4 µM]	8%	?	32µM*	20µM*
Cc1nnc(NC(=O)CN2CCN(Cc3ccccc3)CC2)s1	6%	-9%	6.3µM*	-13%	0%	14%[10.4 µM]	6%	3%	14%	0%
CCOc1ccc(OCC)c(NC(=O)CN2CCN(CC(=O)NC(C)C)CC2)c1	2%	0%	32µM*	-4%	-7%	25%	-12%	-1%	2%	8%
CCN(CC)c1ccc2cc(-c3nc(-c4cccs4)no3)c(=O)oc2c1	3%	nt	nt	nt	nt	nt	nt	nt	nt	nt
Cc1cccc(-c2nc(SCc3cc(=O)c4cccc(F)c4[nH]3)n[nH]2)c1	-7%	nt	nt	nt	nt	nt	nt	nt	nt	nt
Cc1ccc(NCC(=O)c2ccc([N+](=O)[O-])cc2)cc1	-8%	-2%	-6%	-18%	-5%	nt	nt	nt	nt	nt
Cc1ccccc1NC(=O)CN1CCN(C)CC1	0%	12%	25µM*	6%	-2%	11%	-1%	1%	9%	12%
Clc1ccccc1CN1CCN(CCCc2ccccc2)CC1	-18%	-2%	20µM*	-11%	2%	-47%	-2%	-1%	7%	9%
Cc1ccc2scc(N3CCN(c4ccccc4)CC3)c(=O)c2c1	2%	nt	nt	nt	nt	nt	nt	nt	nt	nt
Nc1ccc(-c2nc3ccccc3o2)cc1	-7%	12%	-23%	-21%	-15%	nt	nt	nt	nt	nt
Cc1c(N)nc([C@@H](CC(N)=O)NC[C@H](N)C(N)=O)nc1C(=O)N[C@H](C(=O)N[C@H](C)[C@H](O)[C@H](C)C(=O)N[C@@H](C(=O)NCCc1nc(-c2nc(C(=O)NCCC[S+](C)C)cs2)cs1)[C@H](C)O)[C@H](O[C@@H]1O[C@@H](CO)[C@@H](O)[C@H](O)[C@@H]1O[C@H]1O[C@H](CO)[C@H](O)[C@H](OC(N)=O)[C@@H]1O)c1cnc[nH]1	8%	nt	nt	nt	nt	nt	nt	nt	nt	nt
COCCCN1CN=C(NS(=O)(=O)c2ccc(NC(C)=O)cc2)NC1	-8%	nt	nt	nt	nt	nt	nt	nt	nt	nt
Oc1ccccc1N=N/C(=N/Nc1ccccc1O)c1ccccc1	-5%	-15%	nt	-5%	nt	nt	nt	nt	nt	nt
NC(=O)c1cccc2c1-c1ccccc1/C2=N/NC(N)=S	-2%	1%	11µM*	-9%	-4%	-23%	-28%	-3%	0%	9%
COc1ccc(C)cc1NC(=O)C(NCC(O)c1ccccc1)c1ccccc1 (stereo unspecified)	6%	0%	13µM*	1%	0%	21%	11%	4%	1%	0%
Cc1nc(C(=O)NNC(=O)c2ccc(Cl)cc2)cs1	-1%	-5%	18µM*	-16%	-6%	?	-26%	1%	6%	8%
O=C(Nc1ccc(N2CCOCC2)c2nonc12)C1CCCC1	-20%	1%	0.5µM*	7%	-1%	-24%[38.3 µM]	-4%	-17%	-5%	-24%
CC1=NN(C(N)=S)C(C)(C)C1	-1%	0%	11µM*	13%	-6%	-13%	17%	2%	10%	9%
Cc1nn(-c2ccccn2)c2c1-c1nc(N3CCOCC3)ncc1CC2	-11%	9%	?	-8%	5%	nt	nt	nt	nt	nt
N#Cc1cnc2cc(-c3ccccc3)nn2c1N	-3%	1%	4%	4%	-8%	nt	nt	nt	nt	nt
CCCN1CCN(CC(=O)Nc2nnc(C)s2)CC1	-3%	0%	7.9µM*	16%	0%	26%	1%	-2%	13%	4%
CCOc1cc(/C=N/Nc2nnc(C)n2N)ccc1OC(C)=O	-6%	-7%	16µM*	-6%	-4%	2%[38.3 µM]	-17%	5.8µM*	5.8µM*	6.5µM*
CCC(C)n1c(SCC(=O)Nc2ccccc2C(=O)OC)nc2ccsc2c1=O (stereo unspecified)	2%	nt	nt	nt	nt	nt	nt	nt	nt	nt
CCCn1c(C(C)NS(=O)(=O)c2ccccc2)n[nH]c1=S (stereo unspecified)	?	-3%	10µM*	2%	-18%	73%	12%	-1%	-1%	6%
CCOc1ccccc1-c1nnc2n1N=C(c1cc(OC)cc(OC)c1)CS2	nt	nt	-1%	nt	nt	nt	nt	nt	nt	nt
SMILES	TbPYK inhibitor	SARS PLpro yeast	Giardia FBPA inh-1	RE007 growth inh	LmPK inhibitor	Giardia growth	Mammalian tox	Giardia FBPA inh-2	Rabbit FBPA inh	GAPDH counter
Nc1ccccc1C(=O)/C=C\c1ccc2c(c1)OCO2	nt	nt	1%[12.9 µM]	nt	nt	nt	nt	nt	nt	nt
N#C/C(=C\c1ccc(N2CCOCC2)o1)c1ccccc1	-28%	-5%	?	?	2%	nt	nt	nt	nt	nt
Cc1ccc(Cl)cc1NC(=O)C(NS(=O)(=O)c1cccc2nsnc12)c1ccccc1 (stereo unspecified)	-9%	nt	nt	nt	nt	nt	nt	nt	nt	nt
O=C(Cc1ccccc1)N1CCN(Cc2ccc(F)cc2)CC1	14%	3%	28µM*	6%	-2%	2%[10.4 µM]	5%	6%	18%	9%
CCOc1ccc(Nc2c(S(=O)(=O)c3ccccc3)cnc3ccc(F)cc23)cc1	-15%	nt	nt	nt	nt	nt	nt	nt	nt	nt
COc1ccc(-c2ccnc3cc(C(=O)O)nn23)cc1	2%	2%	18µM*	?	5%	47%	23%	4%	0%	7%
COc1ccc(CN(C)S(=O)(=O)c2nnc(NC(=O)c3ccc(C)cc3)s2)cc1OC	2%	16%	25µM*	21%	-1%	-14%	-5%	?	?	20µM*
C=Cc1ccc(Cn2c(C(=O)O)c(CNC3CCCCC3)c3ccc(OC)cc32)cc1	-10%	nt	nt	nt	nt	nt	nt	nt	nt	nt
NS(=O)(=O)c1ccc(CCNCC#Cc2ccccc2)cc1	3%	-3%	22µM*	2%	-2%	43%	-7%	0%	-1%	9%
CC#CCC(C)[C@H](O)/C=C/C1[C@H](O)C[C@@H]2C/C(=C\CCCC(=O)O)C[C@H]12 (stereo partly specified)	1%	nt	nt	nt	nt	nt	nt	nt	nt	nt
COC(=O)c1ccc(C(/C=C/[C@@H](C)C(=O)NCCN2CCCC2)NC(=O)OCc2ccccc2)cc1 (stereo partly specified)	nt	nt	5%	nt	nt	nt	nt	nt	nt	nt
O=c1cnnc(N/N=C/c2ccccn2)[nH]1	-17%	?	0.79µM*	-18%	-2%	2%[38.3 µM]	?	4%	-5%	-16%
